# Results reported in PubChem BioAssay (Tox21).
# Results filed as inconclusive are left out. Entries that show only a call come without a potency. The source made the active and inactive calls. Unless noted, calls come from the whole dose curve; as a rule, active = well fitted curve in the direction sought with a large enough effect in the repeat runs; inconclusive = weak or mixed curves; inactive = no such curve, though single readings can be large; an effect the other way counts as inactive or inconclusive.
# Key:
# [1] = qHTS assay to identify aromatase inhibitors - cell viability counter screen (AID 743084);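 note: cells stimulated with testosterone during compound exposure; nearly all actives have a fitted effect of over 55% in size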; note: potency is the fitted concentration of half-maximal effect
# [2] = target: Aryl hydrocarbon receptor (Homo sapiens) (UniProt P35869); assay: qHTS assay to identify small molecule that activate the aryl hydrocarbon receptor (AhR) signaling pathway (AID 743085); note: nearly all actives have a fitted effect of over 15% in size; note: potency is the fitted concentration of half-maximal effect;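 for activation: HG2L7.5c1 human HepG2 liver cells with stably integrated DRE-driven firefly reporter; series mostly up to about 70 µM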
# Chain of Aryl hydrocarbon receptor (Homo sapiens) (P35869 whole entry, looked up): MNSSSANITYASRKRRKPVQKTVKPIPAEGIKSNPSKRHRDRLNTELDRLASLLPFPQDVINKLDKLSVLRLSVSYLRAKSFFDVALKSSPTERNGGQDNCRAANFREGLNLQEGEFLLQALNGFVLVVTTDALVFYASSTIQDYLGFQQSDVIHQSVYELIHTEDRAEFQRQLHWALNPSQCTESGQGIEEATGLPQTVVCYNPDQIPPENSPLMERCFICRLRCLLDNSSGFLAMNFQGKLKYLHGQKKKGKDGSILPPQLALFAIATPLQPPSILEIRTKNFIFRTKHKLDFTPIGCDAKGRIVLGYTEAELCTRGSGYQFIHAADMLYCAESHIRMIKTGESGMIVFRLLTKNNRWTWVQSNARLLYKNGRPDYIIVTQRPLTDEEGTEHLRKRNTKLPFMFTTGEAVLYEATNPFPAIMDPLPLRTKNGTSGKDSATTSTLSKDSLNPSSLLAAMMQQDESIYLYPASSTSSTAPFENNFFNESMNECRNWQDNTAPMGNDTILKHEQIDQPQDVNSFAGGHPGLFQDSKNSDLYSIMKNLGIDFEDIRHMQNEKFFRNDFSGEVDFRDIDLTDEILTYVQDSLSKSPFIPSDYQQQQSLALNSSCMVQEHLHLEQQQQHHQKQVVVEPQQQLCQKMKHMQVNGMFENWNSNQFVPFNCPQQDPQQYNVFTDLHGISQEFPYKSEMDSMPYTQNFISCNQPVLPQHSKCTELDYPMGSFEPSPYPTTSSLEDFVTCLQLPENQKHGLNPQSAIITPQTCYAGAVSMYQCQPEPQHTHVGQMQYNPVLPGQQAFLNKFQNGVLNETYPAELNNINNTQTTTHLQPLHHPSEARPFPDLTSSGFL
# In short: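 Cell line HG2L7.5c1 (human hepatoma, 20× DRE-luc). Plated, 5 h 37C, compound/DMSO added, 24 h 37C. CellTiter-Fluor 30 min 37C → fluorescence; then ONE-Glo 30 min RT → luminescence.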
# [3] = qHTS assay to identify small molecule that activate the aryl hydrocarbon receptor (AhR) signaling pathway - cell viability counter screen (AID 743086); note: nearly all actives have a fitted effect of over 45% in size; note: potency is the fitted concentration of half-maximal effect
# In short: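 HepG2-AhR-luc (HG2L7.5c1) cells, 4000/well, were preincubated 5 h at 37C, exposed to compound in qHTS format for 24 hr at 37C, then given CellTiter-Fluor for 30 min; viability was read as fluorescence in the reporter wells.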
# [4] = qHTS assay for small molecule agonists of the antioxidant response element (ARE) signaling pathway - cell viability counter screen (AID 743203; calls by dose curve; note: nearly all actives have a fitted effect of over 55% in size; note: potency is the fitted concentration of half-maximal effect)
# In short: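 Viability counter screen: stably transfected ARE-bla HepG2 line, 16 hrs compound exposure at 37C/5% CO2, ATP-based CellTiter-Glo luminescence measured in the reporter wells.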
# [5] = qHTS assay for small molecule activators of the heat shock response signaling pathway - cell viability counter screen (AID 743209); note: nearly all actives have a fitted effect of over 50% in size; note: potency is the fitted concentration of half-maximal effect
# In short: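 Viability of HSE-bla HeLa cells is measured with CellTiter-Glo in the wells already used for the reporter read. Compound exposure lasts 5 h at 37 C, and luminescence is read after 30 min at room temperature.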
# [6] = qHTS assay to identify small molecule antagonists of the peroxisome proliferator-activated receptor delta (PPARd) signaling pathway - cell viability counter screen (AID 743213); note: nearly all actives have a fitted effect of over 50% in size; note: potency is the fitted concentration of half-maximal effect
# In short: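 In this counter screen, HEK293H cells carrying a UAS-beta-lactamase reporter are co-treated with test compounds and 300 nM L165041 (final) for 17 h at 37 C; cell viability is quantified by CellTiter-Glo luminescence.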
# [7] = qHTS assay to identify small molecule agonists of the farnesoid-X-receptor (FXR) signaling pathway - cell viability counter screen (AID 743218); note: nearly all actives have a fitted effect of over 45% in size; note: potency is the fitted concentration of half-maximal effect
# In short: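 Viability of FXR-bla HEK 293T cells is measured by ATP-based CellTiter-Glo luminescence following 16 h compound treatment at 37 C and a prior 2 h room-temperature beta-lactamase substrate step.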
# [8] = qHTS assay to identify small molecule antagonists of the farnesoid-X-receptor (FXR) signaling pathway - cell viability counter screen (AID 743221; active = well fitted cell-killing curve with a large enough effect in the repeat runs, not every such curve was filed as active; note: nearly all actives have a fitted effect of over 50% in size; note: potency is the fitted concentration of half-maximal effect)
# In short: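 Luminescence from CellTiter-Glo measures cytotoxicity in GeneBLAzer FXR-UAS-bla HEK 293T cells. Cells were exposed to compounds with 50 uM chenodeoxycholic acid (final) for 16 h at 37 C, in wells also used for the reporter readout.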
# [9] = target: Peroxisome proliferator-activated receptor gamma (Homo sapiens) (UniProt P37231); assay: qHTS assay to identify small molecule antagonists of the peroxisome proliferator-activated receptor gamma (PPARg) signaling pathway (AID 743191; calls by dose curve; note: series mostly up to about 63 µM; nearly all actives have a fitted effect of over 30% in size)
# Chain of Peroxisome proliferator-activated receptor gamma (Homo sapiens) (P37231 whole entry, looked up): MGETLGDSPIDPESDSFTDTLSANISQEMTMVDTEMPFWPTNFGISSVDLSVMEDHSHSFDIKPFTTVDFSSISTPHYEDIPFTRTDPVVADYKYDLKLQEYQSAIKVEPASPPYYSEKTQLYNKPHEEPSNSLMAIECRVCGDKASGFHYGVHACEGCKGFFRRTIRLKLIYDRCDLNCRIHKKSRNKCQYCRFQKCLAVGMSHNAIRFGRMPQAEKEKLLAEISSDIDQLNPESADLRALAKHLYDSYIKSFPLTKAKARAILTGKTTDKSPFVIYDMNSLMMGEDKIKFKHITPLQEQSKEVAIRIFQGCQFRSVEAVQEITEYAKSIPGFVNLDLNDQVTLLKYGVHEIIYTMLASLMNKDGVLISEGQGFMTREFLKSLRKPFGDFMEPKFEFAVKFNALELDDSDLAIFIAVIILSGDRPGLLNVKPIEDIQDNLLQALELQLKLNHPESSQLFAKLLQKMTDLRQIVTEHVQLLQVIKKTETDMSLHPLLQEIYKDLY
# In short: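 GeneBLAzer PPARg UAS-bla HEK293H cells carrying a UAS-driven beta-lactamase reporter were plated at 3000 cells/well, preincubated 5 h at 37C, then given compound for 17 h at 37C; LiveBLAzer B/G FRET substrate was read after 1 h at room temperature.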
# [10] = target: Peroxisome proliferator-activated receptor delta (Homo sapiens) (UniProt Q03181); assay: qHTS assay to identify small molecule agonists of the peroxisome proliferator-activated receptor delta (PPARd) signaling pathway (AID 743212; calls by dose curve)
# Chain of Peroxisome proliferator-activated receptor delta (Homo sapiens) (Q03181 whole entry, looked up): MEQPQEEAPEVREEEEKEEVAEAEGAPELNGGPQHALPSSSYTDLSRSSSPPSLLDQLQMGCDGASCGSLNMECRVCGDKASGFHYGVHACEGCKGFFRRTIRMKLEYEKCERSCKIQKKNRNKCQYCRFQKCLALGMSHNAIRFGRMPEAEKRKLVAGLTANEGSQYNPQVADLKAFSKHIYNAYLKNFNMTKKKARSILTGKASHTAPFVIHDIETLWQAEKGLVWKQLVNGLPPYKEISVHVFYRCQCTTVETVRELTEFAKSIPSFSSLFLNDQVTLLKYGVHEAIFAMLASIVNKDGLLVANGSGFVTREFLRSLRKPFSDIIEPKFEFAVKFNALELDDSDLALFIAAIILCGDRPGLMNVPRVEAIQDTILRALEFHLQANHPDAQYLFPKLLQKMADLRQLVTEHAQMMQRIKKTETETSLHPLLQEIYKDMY
# In short: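 Beta-lactamase reporter read by fluorescence (LiveBLAzer B/G FRET, 2 h, room temperature). Test agents, in DMSO, incubated at 37 C with PPARd-bla HEK293H cells.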
# [11] = target: Vitamin D3 receptor (Homo sapiens) (UniProt P11473); assay: qHTS assay to identify small molecule agonists of the vitamin D receptor (VDR) signaling pathway (AID 743222; calls by dose curve; note: potency is the fitted concentration of half-maximal effect)
# Chain of Vitamin D3 receptor (Homo sapiens) (P11473 whole entry, looked up): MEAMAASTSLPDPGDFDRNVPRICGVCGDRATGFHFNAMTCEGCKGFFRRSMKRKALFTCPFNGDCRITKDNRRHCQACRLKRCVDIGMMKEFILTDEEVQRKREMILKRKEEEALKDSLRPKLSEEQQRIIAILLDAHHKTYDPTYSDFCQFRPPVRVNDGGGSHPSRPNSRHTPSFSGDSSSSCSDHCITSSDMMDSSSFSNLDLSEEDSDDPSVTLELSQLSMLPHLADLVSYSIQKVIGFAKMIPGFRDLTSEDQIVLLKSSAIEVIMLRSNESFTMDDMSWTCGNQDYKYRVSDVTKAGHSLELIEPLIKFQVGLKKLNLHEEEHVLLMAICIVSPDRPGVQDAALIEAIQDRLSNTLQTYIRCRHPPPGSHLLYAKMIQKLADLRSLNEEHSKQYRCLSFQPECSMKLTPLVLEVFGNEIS
# In short: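 Fluorescence from cleaved LiveBLAzer B/G FRET substrate served as readout. VDR-bla cells had been treated 16 h at 37C with test compounds in DMSO, following a 4 h settling period, and substrate was loaded for 2 h at RT.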
# [12] = qHTS assay to identify small molecule agonists of the peroxisome proliferator-activated receptor delta (PPARd) signaling pathway - cell viability counter screen (AID 743211); note: nearly all actives have a fitted effect of over 55% in size; note: potency is the fitted concentration of half-maximal effect
# In short: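 HEK293H PPARd-bla, 3000 cells/well; 5 h preincubation 37C/5% CO2; cpd in DMSO, 17 h 37C; B/G FRET substrate 2 h RT; CellTiter-Glo 30 min RT, luminescence.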
# [13] = target: Peroxisome proliferator-activated receptor delta (Homo sapiens) (UniProt Q03181); assay: qHTS assay to identify small molecule antagonists of the peroxisome proliferator-activated receptor delta (PPARd) signaling pathway (AID 743215; active = well fitted inhibition curve with a large enough effect in the signal ratio in the repeat runs, not every such curve was filed as active; the % refers to the signal ratio;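 note: cells stimulated with agonist L165041 at 300 nM final during compound exposure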; note: potency is the fitted concentration of half-maximal effect)
# In short: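 Plated HEK293H PPARd-bla cells rested 5 h at 37 C and 5% CO2. Compound, then agonist L165041 at 300 nM final, was added; 17 h at 37 C followed. Substrate loading, 2 h room temperature, fluorescence measured.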
# [14] = qHTS assay to identify small molecule antagonists of the peroxisome proliferator-activated receptor gamma (PPARg) signaling pathway - cell viability counter screen (AID 743194); note: nearly all actives have a fitted effect of over 55% in size
# In short: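 PPARg-UAS-bla HEK293H cells were plated, rested 5 h at 37 C, then treated with compounds plus rosiglitazone (50 nM final) for 17 h at 37 C; viability was then read by CellTiter-Glo luminescence after 30 min at room temperature.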
# [15] = target: Vitamin D3 receptor (Homo sapiens) (UniProt P11473); assay: qHTS assay to identify small molecule antagonists of the vitamin D receptor (VDR) signaling pathway (AID 743223; active = well fitted inhibition curve with a large enough effect in the signal ratio in the repeat runs, not every such curve was filed as active; the % refers to the signal ratio)
# In short: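 Antagonist mode uses 1alpha,25-dihydroxyvitamin D3 at 3 nM final as stimulus. VDR-bla cells receive compounds in DMSO, incubate 16 h at 37C, then a beta-lactamase FRET substrate for 2 h at room temperature before fluorescence measurement.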
# [16] = target: Peroxisome proliferator-activated receptor gamma (Homo sapiens) (UniProt P37231); assay: qHTS assay to identify small molecule agonists of the peroxisome proliferator-activated receptor gamma (PPARg) signaling pathway (AID 743094; active = well fitted activation curve with a large enough effect in the signal ratio in the repeat runs, not every such curve was filed as active; the % refers to the signal ratio; note: potency is the fitted concentration of half-maximal effect)
# In short: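 Reporter activation was scored by fluorescence of cleaved LiveBLAzer B/G substrate (1 h, room temperature) in PPARg-bla HEK293H cells previously treated 17 h at 37C with DMSO-dissolved compounds.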
# [17] = qHTS assay for small molecule activators of the heat shock response signaling pathway (AID 743210; active = well fitted activation curve with a large enough effect in the signal ratio in the repeat runs, with a control signal flat, not every such curve was filed as active; the % refers to the signal ratio; note: series mostly up to about 63 µM)
# In short: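 Heat shock element–beta-lactamase HeLa reporter cells; qHTS with compounds for 5 h at 37 C; detection by FRET substrate fluorescence after 2.5 h at RT.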
# [18] = target: Bile acid receptor (Homo sapiens) (UniProt Q96RI1); assay: qHTS assay to identify small molecule antagonists of the farnesoid-X-receptor (FXR) signaling pathway (AID 743217; active = well fitted inhibition curve with a large enough effect in the signal ratio in the repeat runs, not every such curve was filed as active; the % refers to the signal ratio; note: potency is the fitted concentration of half-maximal effect)
# Chain of Bile acid receptor (Homo sapiens) (Q96RI1 whole entry, looked up): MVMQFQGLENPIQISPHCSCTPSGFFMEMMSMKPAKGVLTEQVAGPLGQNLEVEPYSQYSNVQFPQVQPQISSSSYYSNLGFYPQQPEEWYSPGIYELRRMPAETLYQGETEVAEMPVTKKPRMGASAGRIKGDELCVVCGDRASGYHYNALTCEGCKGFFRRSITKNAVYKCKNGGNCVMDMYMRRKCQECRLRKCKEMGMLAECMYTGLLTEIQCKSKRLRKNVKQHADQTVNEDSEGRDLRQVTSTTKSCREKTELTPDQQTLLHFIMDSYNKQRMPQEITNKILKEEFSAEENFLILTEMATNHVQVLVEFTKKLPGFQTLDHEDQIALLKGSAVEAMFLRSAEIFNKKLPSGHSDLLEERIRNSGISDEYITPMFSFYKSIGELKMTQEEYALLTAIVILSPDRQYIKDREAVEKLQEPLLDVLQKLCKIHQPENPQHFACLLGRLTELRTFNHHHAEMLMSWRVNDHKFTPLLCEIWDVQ
# In short: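 Screen of the Tox21 10K library in quantitative HTS format using FXR-UAS-bla HEK 293T reporter cells. Agonist chenodeoxycholic acid, 50 uM final, added with compounds; 16 h incubation at 37 °C; beta-lactamase FRET fluorescence measured.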
# [19] = target: Bile acid receptor (Homo sapiens) (UniProt Q96RI1); assay: qHTS assay to identify small molecule agonists of the farnesoid-X-receptor (FXR) signaling pathway (AID 743220; active = well fitted activation curve with a large enough effect in the signal ratio in the repeat runs, not every such curve was filed as active; the % refers to the signal ratio; note: potency is the fitted concentration of half-maximal effect)
# In short: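 FXR-UAS-bla HEK 293T cells carrying a UAS-driven beta-lactamase reporter were plated for 5 h at 37C/5% CO2, then exposed to DMSO-dissolved Tox21 10K compounds for 16 h at 37C. A LiveBLAzer B/G FRET substrate was loaded for 2 h at room temperature before fluorescence reading.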
smiles,measurement,setting,value
CCN=C1C=CC(=C(c2ccc(N(CC)CC)cc2)c2ccc(N(CC)CC)cc2)c2ccccc21,Potency,[1],9.63 µM (active)
same,Potency,[2],inactive
same,Potency,[3],24.2 µM (active)
same,Potency,[4],5.42 µM (active)
same,Potency,[5],21.7 µM (active)
same,Potency,[6],12.2 µM (active)
same,Potency,[7],6.88 µM (active)
same,Potency,[8],13.7 µM (active)
CN(C)c1ccc(N=Nc2ccccc2C(=O)O)cc1,Potency,[1],24.3 µM (active)
same,Potency,[2],54.5 µM (active)
same,Potency,[9],inactive
same,Potency,[4],61.1 µM (active)
same,outcome,[10],inactive
same,Potency,[8],inactive
same,Potency,[11],inactive
c1cc2c3c(c1)ccc1cccc(c13)C2,Potency,[1],inactive
same,Potency,[2],inactive
same,Potency,[3],inactive
same,Potency,[12],56.1 µM (active)
same,outcome,[10],inactive
same,Potency,[13],inactive
same,Potency,[8],inactive
same,Potency,[11],inactive
C=CCCCCCCC=C,Potency,[1],inactive
same,Potency,[2],inactive
same,Potency,[3],inactive
same,Potency,[14],inactive
same,Potency,[4],inactive
same,Potency,[5],49.1 µM (active)
same,Potency,[15],inactive
CC(C)c1ccc(O)c(C(C)C)c1,Potency,[2],inactive
same,Potency,[3],inactive
same,Potency,[16],inactive
same,Potency,[14],inactive
same,Potency,[5],inactive
same,outcome,[10],inactive
same,Potency,[13],inactive
same,Potency,[7],inactive
same,Potency,[11],inactive
ClC/C=C\CCl,Potency,[1],inactive
same,Potency,[3],inactive
same,Potency,[16],inactive
same,Potency,[9],inactive
same,Potency,[14],inactive
same,Potency,[4],inactive
same,Potency,[5],inactive
same,Potency,[17],inactive
same,Potency,[12],inactive
same,outcome,[10],inactive
same,Potency,[6],inactive
same,Potency,[13],inactive
same,Potency,[8],inactive
same,Potency,[11],inactive
same,Potency,[15],inactive
Clc1ccc(C(Cn2ccnc2)OCc2c(Cl)cccc2Cl)c(Cl)c1 (stereo unspecified),Potency,[1],inactive
same,Potency,[3],inactive
same,Potency,[16],inactive
same,Potency,[12],26.6 µM (active)
same,Potency,[18],21.1 µM (active)
same,Potency,[7],21.1 µM (active)
same,Potency,[19],10.6 µM (active)
same,Potency,[8],26.6 µM (active)
same,Potency,[11],inactive
CN1[C@@H]2CC[C@@H]1CC(OC(=O)C(CO)c1ccccc1)C2 (stereo partly specified),Potency,[1],inactive
same,Potency,[3],inactive
same,Potency,[14],inactive
same,Potency,[5],inactive
same,Potency,[12],inactive
same,Potency,[7],inactive
CCCCCCC(C)Nc1ccc(Nc2ccccc2)cc1 (stereo unspecified),Potency,[1],inactive
same,Potency,[3],inactive
same,Potency,[16],inactive
same,Potency,[4],inactive
same,Potency,[5],49 µM (active)
same,Potency,[12],43.6 µM (active)
same,outcome,[10],inactive
same,Potency,[13],49 µM (active)
same,Potency,[8],49 µM (active)
CCOC(=O)C1=C(C)NC(C)=C(C(=O)OCC)C1c1ccccc1/C=C/C(=O)OC(C)(C)C,Potency,[1],inactive
same,Potency,[3],inactive
same,Potency,[16],9.52 µM (active)
same,Potency,[14],inactive
same,Potency,[6],18.8 µM (active)
same,Potency,[7],23.7 µM (active)
same,Potency,[19],33.5 µM (active)
same,Potency,[11],29.8 µM (active)
CCc1ccc(O)c(C(C)(C)C)c1,Potency,[2],inactive
same,Potency,[3],inactive
same,Potency,[16],inactive
same,Potency,[5],inactive
same,outcome,[10],inactive
same,Potency,[7],inactive
same,Potency,[11],inactive
CCCCOc1ccc(C(=O)CCN2CCCCC2)cc1,Potency,[1],inactive
same,Potency,[3],inactive
same,Potency,[16],inactive
same,Potency,[9],inactive
same,Potency,[14],inactive
same,Potency,[4],26.6 µM (active)
same,Potency,[5],inactive
same,outcome,[10],inactive
same,Potency,[6],inactive
same,Potency,[13],inactive
same,Potency,[18],inactive
same,Potency,[7],inactive
same,Potency,[19],inactive
